According to PubChem BioAssay AID651860 (Broad Institute, 2012):
Entries with a potency or affinity are not part of this list. A number with no mark means an inactive call. Calls of active or inactive are those of the source.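 How the source made its calls: active means compounds lowering HepG2 cell ATP luminescence with a fitted half-maximal concentration at most twice the top tested dose; inconclusive means flat fit with 30 to 70 percent signal loss, or poor fit; inactive means the rest.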

assay: liver cell line viability loss – HepG2, luminescence plate reader, powder samples, set 2, cytotoxicity control, dose response (AID 651860); details: CellTiter-Glo ATP luminescence, 48 h; series mostly up to 26 µM; activity change, negative = cytotoxic: at the top concentration

| SMILES | activity change, negative = cytotoxic | outcome |
| --- | --- | --- |
| O=C(NC[C@@H]1c2ccccc2CCN1C(=O)[C@@H]1CCCC[C@@H]1C(=O)O)c1ccccc1 | -9.07% |  |
| Cc1cc(C)c(S(=O)(=O)Nc2nc(N(C)C)nc3ccccc23)c(C)c1 | -10.1% |  |
| O=C(O)C1CCCCC1C(=O)N1CCc2ccccc2[C@H]1C(=O)NCCc1ccccc1 (some centres undefined) | -10.2% |  |
| COC(=O)[C@@H]1CCCC[C@@H]1C(=O)N1CCc2ccccc2[C@H]1CN1C(=O)c2ccccc2C1=O | -4.15% |  |
| O=S(=O)(Nc1nc(NCC2CCCCC2)nc2ccccc12)c1ccccc1 | 14% |  |
| O=C(O)CCCC(=O)N1CCc2ccccc2C1CN1C(=O)c2ccccc2C1=O (centres undefined) | -4.83% |  |
| O=C(NC[C@@H]1c2ccccc2CCN1C(=O)[C@@H]1CCCC[C@@H]1C(=O)O)OCC1c2ccccc2-c2ccccc21 | 19.7% |  |
| O=C(O)C1CCCCC1C(=O)N1CCc2ccccc2C1CN1C(=O)[C@H]2CCCC[C@H]2C1=O (some centres undefined) | 11.5% |  |
| O=C1c2ccccc2C(=O)N1C[C@@H]1c2ccccc2CCN1C(=O)C1CCCCC1 | -16.3% |  |
| Cc1ccc(S(=O)(=O)Nc2cc(C(C(=O)OC(C)C)C(=O)C(F)(F)F)c(O)c3ccccc23)c(C)c1 (centres undefined) | -11.9% |  |
| O=C(NC[C@@H]1c2ccccc2CCN1C(=O)[C@@H]1CCCC[C@@H]1C(=O)O)c1ccc(CCl)cc1 | -0.926% |  |
| O=C(O)c1ccccc1C(=O)N1CCc2ccccc2C1CN1C(=O)c2ccccc2C1=O (centres undefined) | 3.68% |  |
| Cc1ccc(S(=O)(=O)NC[C@@H]2c3ccccc3CCN2C(=O)[C@@H]2CCCC[C@@H]2C(=O)O)c(C)c1 | 7.93% |  |
| C=CC(=O)NC[C@@H]1c2ccccc2CCN1C(=O)[C@@H]1CCCC[C@@H]1C(=O)O | 9.58% [at 12 µM] |  |
| O=C(NCCO)c1ccccc1C(=O)NC[C@@H]1c2ccccc2CCN1C(=O)C1CCCCC1C(=O)O (some centres undefined) | -4.28% |  |
| O=C(O)[C@H]1CCCC[C@H]1C(=O)N1CCc2ccccc2C1 (racemic) | -1.55% |  |
| O=C1c2ccccc2C(=O)N1CC1c2ccccc2CCN1C(=O)Cc1ccccc1 (centres undefined) | -3.5% [at 6 µM] |  |

| SMILES | activity change, negative = cytotoxic | outcome |
| --- | --- | --- |
| Cc1ccc(S(=O)(=O)NNc2nc(N3CC(O)CC3C(=O)O)nc3ccccc23)cc1 (centres undefined) | -7.49% |  |
| Cc1ccc(S(=O)(=O)NNc2nc(NCC(N)=O)nc3ccccc23)cc1 | -9.05% [at 12 µM] |  |
| O=C(NCCCN1CCOCC1)c1ccccc1C(=O)NC[C@@H]1c2ccccc2CCN1C(=O)C1CCCCC1C(=O)O (some centres undefined) | -16.8% |  |
| O=C(O)C1CCCCC1C(=O)N1CCc2ccccc2C1CN1C(=O)c2ccccc2S1(=O)=O (centres undefined) | -4.19% |  |
| C[C@@H](NC(=O)C1CCCC[C@H]1C(=O)O)c1ccccc1 (mixture of isomers) | 0.345% |  |
| O=C(O)CC(=O)N1CCc2ccccc2C1CN1C(=O)c2ccccc2C1=O (centres undefined) | 0.313% |  |
| O=C(O)[C@@H]1CCCN1C(=O)N1CCc2ccccc2[C@H]1CN1C(=O)c2ccccc2C1=O | -13.9% |  |
| C[C@H](NC(=O)C1CCCC[C@H]1C(=O)O)c1ccccc1 (mixture of isomers) | -5.04% |  |
| CCOC(=O)C(C(=O)OCC)c1cc(CN2C(=O)c3ccccc3C2=O)c2ccccc2n1 | 7.52% |  |
| O=C(Cc1ccccc1)NC[C@@H]1c2ccccc2CCN1C(=O)[C@@H]1CCCC[C@@H]1C(=O)O | 0.039% |  |
| COC(=O)CNc1nc(NS(=O)(=O)c2c(C)cc(C)cc2C)c2ccccc2n1 | -1.27% |  |
| O=C(O)[C@H]1C2C=CC(C2)[C@H]1C(=O)N1CCc2ccccc2C1CN1C(=O)c2ccccc2C1=O (some centres undefined) | -3.78% |  |
| O=C(Oc1cc(CN2C(=O)c3ccccc3C2=O)c2ccccc2[n+]1[O-])c1cccc(Cl)c1 | -8.9% |  |
| O=C(O)[C@H]1CCCC[C@H]1C(=O)N1CCc2ccccc2[C@H]1CNS(=O)(=O)c1ccc([N+](=O)[O-])cc1 | -11.1% |  |
| Cc1ccc(S(=O)(=O)NC(=O)[C@@H]2c3ccccc3CCN2C(=O)[C@@H]2CCCC[C@@H]2C(=O)O)cc1 |  | inactive |
| O=C(O)/C=C\C(=O)N1CCc2ccccc2C1CN1C(=O)c2ccccc2C1=O (centres undefined) | 3.21% |  |
| O=C(O)C1CCCCC1C(=O)NCC1c2ccccc2CCN1C(=O)Cc1ccccc1 (centres undefined) | 7.56% |  |
